Where a name gives a salt, the structure may show the parent alone. ± gives the standard deviation of the averaged measurements.
Key:
Test in all cases: growth (OD600 after 10 h); higher = more growth (less inhibition)
[1] = tested on: E. coli TESEC Alr+ wild-type control; conditions: compound 0.1 mM; raw OD600 reference: median of DMSO wells 0.241, cell-free background 0.041
Procedure: (§1)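 TESEC Mtb Alr E. coli, or the Alr+ wild-type control, in 384-well plates with Prestwick library compounds at 0.1 mM and 1% DMSO, across arabinose induction levels of 1E3 to 1E7 nM. Growth is read as OD600 after 10 h at 37 °C in triplicate biological replicates.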

E. coli TESEC Mtb Alr [2] = conditions: compound 0.1 mM
Procedure: as §1

E. coli TESEC Mtb Asd = conditions: compound 0.1 mM
Procedure: (§2)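 TESEC E. coli strains in which the native enzyme is deleted and replaced by arabinose-inducible Mtb Asd, DapB, CysH or TrpD, each grown in its selective medium. Strains were screened against the Prestwick library at 0.1 mM and 1% DMSO in 384-well format at low and high arabinose induction. Growth is read as OD600 after 10 h in triplicate.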

E. coli TESEC Mtb DapB = conditions: compound 0.1 mM
Procedure: as §2

[3] = tested on: E. coli TESEC Alr+ wild-type control; conditions: compound 0.1 mM; raw OD600 reference: median of DMSO wells 0.49, cell-free background 0.052
Procedure: (§3)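 TESEC Mtb Alr E. coli (ΔaraC ΔtolC ΔentC Δalr ΔdadX, arabinose-inducible Mtb Alr) or the Alr+ wild-type control strain, grown in defined M9-fructose medium without D-alanine in 96-well plates with Prestwick library compounds at 0.1 mM and 1% DMSO. Low Alr induction is 0.1 µM arabinose and high induction is 10 mM arabinose.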

E. coli TESEC Mtb Alr [4] = conditions: compound 0.1 mM; remark: listed apart in the source
Procedure: as §3

[5] = arabinose 1000 nM, raw OD600 reference: median of DMSO wells 0.294, cell-free background 0.041
[6] = arabinose 10000 nM, raw OD600 reference: median of DMSO wells 0.264, cell-free background 0.041
[7] = arabinose 100000 nM, raw OD600 reference: median of DMSO wells 0.201, cell-free background 0.041
[8] = arabinose 1000000 nM, raw OD600 reference: median of DMSO wells 0.193, cell-free background 0.041
[9] = arabinose 10000000 nM, raw OD600 reference: median of DMSO wells 0.146, cell-free background 0.041
[10] = arabinose induction (level): High, raw OD600 reference: median of DMSO wells 0.331, cell-free background 0.041
[11] = arabinose induction (level): Low, raw OD600 reference: median of DMSO wells 0.417, cell-free background 0.041
[12] = arabinose induction (level): High, raw OD600 reference: median of DMSO wells […], cell-free background 0.041
[13] = arabinose induction (level): Low, raw OD600 reference: median of DMSO wells 0.227, cell-free background 0.041
[14] = arabinose 100 nM, raw OD600 reference: median of DMSO wells 0.413, cell-free background 0.052
[15] = arabinose 10000000 nM, raw OD600 reference: median of DMSO wells […], cell-free background 0.052

SMILES | growth [1] | growth (E. coli TESEC Mtb Alr [2]; [5]) | growth (E. coli TESEC Mtb Alr [2]; [6]) | growth (E. coli TESEC Mtb Alr [2]; [7]) | growth (E. coli TESEC Mtb Alr [2]; [8]) | growth (E. coli TESEC Mtb Alr [2]; [9]) | growth (E. coli TESEC Mtb Asd; [10]) | growth (E. coli TESEC Mtb Asd; [11]) | growth (E. coli TESEC Mtb DapB; [12]) | growth (E. coli TESEC Mtb DapB; [13]) | growth [3] | growth (E. coli TESEC Mtb Alr [4]; [14]) | growth (E. coli TESEC Mtb Alr [4]; [15])
Cc1onc(-c2ccccc2)c1C(=O)N[C@@H]1C(=O)N2[C@@H]1SC(C)(C)[C@@H]2C(=O)O [Oxacillin sodium] | 0.246 ± 0.017 | 0.298 ± 0.017 | 0.249 ± 0.012 | 0.198 ± 0.015 | 0.187 ± 0.0051 | 0.14 ± 0.0038 | 0.468 ± 0.036 | 0.477 ± 0.0063 | 0.192 ± 0.0086 | 0.243 ± 0.046 | 0.492 ± 0.054 | 0.421 ± 0.0073 | 0.362 ± 0.0089
CCc1cccc(CC)c1NC(=O)CN(CC(=O)O)CC(=O)O [Etifenin] | 0.2457 ± 0.00078 | 0.295 ± 0.011 | 0.276 ± 0.0042 | 0.231 ± 0.012 | 0.192 ± 0.011 | 0.146 ± 0.0052 | 0.29 ± 0.033 | 0.375 ± 0.09 | 0.179 ± 0.015 | 0.196 ± 0.003 | 0.603 ± 0.11 | 0.412 ± 0.012 | 0.338 ± 0.017
Cc1nc(=O)c2cc(CN(C)c3ccc(C(=O)N[C@@H](CCC(=O)O)C(=O)O)s3)ccc2[nH]1 [Raltitrexed] | 0.229 ± 0.012 | 0.259 ± 0.0086 | 0.358 ± 0.013 | 0.171 ± 0.02 | 0.173 ± 0.0097 | 0.162 ± 0.0053 | 0.269 ± 0.05 | 0.4225 ± 0.0017 | 0.188 ± 0.015 | 0.198 ± 0.029 | 0.606 ± 0.055 | 0.409 ± 0.016 | 0.322 ± 0.011
C/C(=C(\CCOP(=O)(O)O)SC(=O)c1ccccc1)N(C=O)Cc1cnc(C)nc1N [Benfotiamine] | 0.2481 ± 0.0011 | 0.317 ± 0.014 | 0.257 ± 0.0029 | 0.205 ± 0.019 | 0.186 ± 0.006 | 0.141 ± 0.0056 | 0.352 ± 0.068 | 0.41 ± 0.11 | 0.188 ± 0.0089 | 0.224 ± 0.032 | 0.502 ± 0.11 | 0.404 ± 0.0067 | 0.359 ± 0.0094
CCOC(=O)O[C@]1(C(=O)OCCl)CC[C@H]2[C@@H]3CCC4=CC(=O)C=C[C@]4(C)[C@H]3[C@@H](O)C[C@@]21C [Loteprednol etabonate] | 0.135 ± 0.003 | 0.167 ± 0.02 | 0.15 ± 0.0072 | 0.196 ± 0.028 | 0.114 ± 0.01 | 0.179 ± 0.0076 | 0.24 ± 0.019 | 0.26 ± 0.14 | 0.174 ± 0.027 | 0.233 ± 0.028 | 0.473 ± 0.12 | 0.371 ± 0.017 | 0.219 ± 0.024
C[N+](C)(CCOc1ccccc1)Cc1ccccc1.O=C([O-])c1cc2ccccc2cc1O [Bephenium hydroxynaphthoate] | 0.175 ± 0.0073 | 0.266 ± 0.017 | 0.207 ± 0.0049 | 0.203 ± 0.0078 | 0.104 ± 0.0033 | 0.134 ± 0.0047 | 0.486 ± 0.047 | 0.365 ± 0.069 | 0.176 ± 0.046 | 0.216 ± 0.019 | 0.509 ± 0.023 | 0.381 ± 0.016 | 0.263 ± 0.0088
CNCCC=C1c2ccccc2CCc2ccccc21 [Nortriptyline hydrochloride] | 0.188 ± 0.014 | 0.181 ± 0.0093 | 0.205 ± 0.011 | 0.155 ± 0.01 | 0.0683 ± 0.00076 | 0.0845 ± 0.0019 | 0.137 ± 0.0013 | 0.179 ± 0.0089 | 0.185 ± 0.025 | 0.195 ± 0.04 | 0.46 ± 0.061 | 0.4083 ± 0.0029 | 0.264 ± 0.013
CC1=C(C(=O)O)N2C(=O)[C@@H](NC(=O)[C@H](N)c3ccc(O)cc3)[C@H]2SC1 [Cefadroxil] | 0.255 ± 0.012 | 0.2848 ± 0.0015 | 0.274 ± 0.011 | 0.217 ± 0.011 | 0.199 ± 0.002 | 0.137 ± 0.0042 | 0.294 ± 0.035 | 0.444 ± 0.13 | 0.192 ± 0.0046 | 0.222 ± 0.011 | 0.606 ± 0.045 | 0.427 ± 0.012 | 0.326 ± 0.011
